# PubChem BioAssay
# Calls of active or inactive are those of the source. Unless noted, the rule behind the calls is not given here.
# Legend:
# [1] = anti-His antibody binders, primary screen, artefact control for SMM control protein annotation, biochemical, small-molecule microarray, 635 nm fluorescence (AID 1128); settings: anti-His Alexa647 antibody binding, higher = more signal;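 note: score merges feature fluorescence with signal-to-noise for each printed compound spot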
# [2] = tested on: Human papillomavirus type 1a E7 protein (residues 1-88); assay: HPV1a E7 small-molecule binders, primary screen, biochemical, small-molecule microarray, residues 1-88, 635 nm (AID 1129); settings: small-molecule microarray binding, fluorescence 635 nm; higher = more signal
# [3] = target: Focal adhesion kinase 1 (Homo sapiens) (UniProt Q05397); assay: small-molecule microarray binders of FAK, primary screen, biochemical, 635/667 nm fluorescence, BSA, DTT (AID 1130); settings: PTK2 binding, 635 nm fluorescence, higher = more signal;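 note: composite of spot emission at 667 nm and signal to noise over triplicate slides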
# [4] = tested on: Fibrinogen (Alexa647-labelled); assay: fibrinogen binders on compound microarrays, profiling panel, artefact control for SMM control-protein annotation, biochemical, small-molecule microarray, 635/667 nm fluorescence (AID 1131); settings: fibrinogen-A647 binding fluorescence, higher = more signal;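 note: z-score merges 667 nm fluorescence with per-spot signal-to-noise over triplicate slides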
# [5] = target: Follistatin (Homo sapiens) (UniProt P19883); assay: follistatin binders on small-molecule microarrays, primary screen, biochemical, small-molecule microarray, 635/667 nm fluorescence (AID 1132); settings: FST binding, 635 nm fluorescence, higher = more signal
# [6] = target: Fibroblast growth factor 2 (Homo sapiens) (UniProt P09038); assay: FGF2 binders on small-molecule microarrays, primary screen, biochemical, small-molecule microarray, 635/667 nm fluorescence (AID 1133); settings: small-molecule microarray binding, FGF2, fluorescence 635/667; higher = more signal
# [7] = mitochondrial membrane potential change in A549 cells, profiling panel, cell-based, JC-1 fluorescence, basal, 24 h, 100 nL (AID 1138); settings: higher = more signal;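 note: A549 lung adenocarcinoma cells under basal conditions with no added stimulus; test concentration not given here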
# Lefty1 = Lefty1 binders on small-molecule microarrays, primary screen, biochemical, small-molecule microarray, 635/667 nm fluorescence (AID 1139); settings: small-molecule microarray binding, fluorescence 635/667; higher = more signal
# [8] = tested on: wheat germ agglutinin (Triticum aestivum), Alexa647-labelled; assay: wheat germ agglutinin binders on compound microarrays, profiling panel, artefact control for SMM control-protein annotation, biochemical, small-molecule microarray, 635/667 nm fluorescence (AID 1140); settings: WGA-A647 binding, 635 nm fluorescence, higher = more signal;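 note: score merges 667 nm feature emission with signal to noise over triplicate slides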
# [9] = target: Luciferin 4-monooxygenase (Photinus pyralis) (UniProt P08659); assay: firefly luciferase enzyme inhibitors, primary screen, biochemical, luminescence, purified enzyme, 2006 set (AID 1141); settings: SteadyGlo luminescence, 30 min, higher = more signal, called active from +8 up or from −8 down;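 note: cell-free assay with purified firefly luciferase at 100 ng per well in PBS; test concentration not given here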
# [10] = tested on: Wnt5a (protein binding on small-molecule microarray); assay: Wnt5a binders on small-molecule microarray, primary screen, biophysical, 635/667 nm fluorescence (AID 1142); settings: 635 nm fluorescence, higher = more signal;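 note: fluorescence read at 667 nm with signal to noise per printed feature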
# [11] = cell viability in Huh7 cells, primary screen, cytotoxicity control for HCV replication inhibitor project, CellTiter-Glo luminescence, basal, 48 h (AID 1143); settings: Huh7 HCV replicon, higher = more signal, called active from +8 up or from −8 down;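 note: Huh7 hepatoma cells carrying a hepatitis C replication reporter with no stimulus; test concentration not given here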
# [12] = P. aeruginosa biofilm formation inhibitors, primary screen, PAO1 strain, BacTiter-Glo luminescence, LB-PBS (AID 1144); settings: 12 h, higher = more signal
# [13] = CREB reporter modulators without forskolin, primary screen, cell-based, PC12, CRE-LacZ reporter, unstimulated (AID 1145); settings: no forskolin, luminescence, 4.5 h, higher = more signal, called active from +8 up or from −8 down
# [14] = CREB reporter modulators under forskolin, primary screen, cell-based, PC12, CRE-LacZ reporter, forskolin-stimulated (AID 1146); settings: luminescence, 4.5 h, higher = more signal, called active from +8 up or from −8 down;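 note: PC12 cells with 6xCRE LacZ reporter stimulated by forskolin 10 µM; beta-galactosidase reporter signal reflecting CREB driven transcription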
# [15] = target: Streptavidin (Streptomyces avidinii) (UniProt P22629); assay: streptavidin binders on small-molecule microarray, primary screen, artefact control for SMM compound annotation, biophysical, 635/667 nm fluorescence (AID 1147); settings: streptavidin binding, higher = more signal;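 note: signal reflects streptavidin binding to arrayed compounds as a control protein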
# [16] = small-molecule binders of probe aInhba, primary screen, biochemical, small-molecule microarray, 635/667 nm fluorescence (AID 1148); settings: higher = more signal;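 note: score merges 667nm spot fluorescence with signal-to-noise for antibody binding to printed compounds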
# Torsin-1A (Homo sapiens) [17] = target: Torsin-1A (Homo sapiens) (UniProt O14656); assay: torsin A binders from cell lysate, primary screen, small-molecule microarray, wild-type, 635/667 nm (AID 1149); settings: COS7 hTOR1A-WT lysate, 635 nm fluorescence, higher = more signal
# Torsin-1A (Homo sapiens) [18] = target: Torsin-1A (Homo sapiens) (UniProt O14656); assay: small-molecule binders of mutant TOR1A in lysate, primary screen, cell lysate, small-molecule microarray, COS7 lysate, 635/667 nm fluorescence (AID 1150); settings: COS7 hTOR1A mutant lysate, 635 nm fluorescence, higher = more signal;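 note: score pools 667 nm emission and signal to noise measuring lysate protein binding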
# [19] = tested on: Sonic hedgehog protein (Shh); assay: small-molecule binders of Shh protein, primary screen, biochemical, small-molecule microarray, 635/667 nm fluorescence (AID 1151); settings: small-molecule microarray binding, 635 nm fluorescence; higher = more signal;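 note: Shh protein binding to compounds spotted on small-molecule microarray slides; score combines spot fluorescence intensity with signal-to-noise across triplicate slides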
# Chain of Streptavidin (Streptomyces avidinii) (P22629 whole entry, looked up): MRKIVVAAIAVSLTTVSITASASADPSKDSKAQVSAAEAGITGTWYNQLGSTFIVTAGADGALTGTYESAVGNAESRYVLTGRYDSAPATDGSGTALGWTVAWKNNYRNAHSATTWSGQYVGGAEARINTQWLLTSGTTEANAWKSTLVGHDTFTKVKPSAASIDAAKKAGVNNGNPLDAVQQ
# Chain of Luciferin 4-monooxygenase (Photinus pyralis) (P08659 whole entry, looked up): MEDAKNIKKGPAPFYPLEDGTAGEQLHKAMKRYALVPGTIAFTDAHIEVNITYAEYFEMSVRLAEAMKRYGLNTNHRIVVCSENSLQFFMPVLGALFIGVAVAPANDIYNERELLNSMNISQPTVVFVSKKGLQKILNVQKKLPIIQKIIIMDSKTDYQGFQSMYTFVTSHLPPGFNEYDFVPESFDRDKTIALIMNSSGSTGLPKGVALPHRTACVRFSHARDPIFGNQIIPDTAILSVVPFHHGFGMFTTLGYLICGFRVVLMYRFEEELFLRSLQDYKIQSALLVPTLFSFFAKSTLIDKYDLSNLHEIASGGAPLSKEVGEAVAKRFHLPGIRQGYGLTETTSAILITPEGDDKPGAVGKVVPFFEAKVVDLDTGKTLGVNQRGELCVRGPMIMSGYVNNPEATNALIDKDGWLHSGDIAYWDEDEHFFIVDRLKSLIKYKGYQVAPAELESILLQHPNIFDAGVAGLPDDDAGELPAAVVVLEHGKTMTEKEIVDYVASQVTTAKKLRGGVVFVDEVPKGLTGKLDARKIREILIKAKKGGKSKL
# Chain of Focal adhesion kinase 1 (Homo sapiens) (Q05397 whole entry, looked up): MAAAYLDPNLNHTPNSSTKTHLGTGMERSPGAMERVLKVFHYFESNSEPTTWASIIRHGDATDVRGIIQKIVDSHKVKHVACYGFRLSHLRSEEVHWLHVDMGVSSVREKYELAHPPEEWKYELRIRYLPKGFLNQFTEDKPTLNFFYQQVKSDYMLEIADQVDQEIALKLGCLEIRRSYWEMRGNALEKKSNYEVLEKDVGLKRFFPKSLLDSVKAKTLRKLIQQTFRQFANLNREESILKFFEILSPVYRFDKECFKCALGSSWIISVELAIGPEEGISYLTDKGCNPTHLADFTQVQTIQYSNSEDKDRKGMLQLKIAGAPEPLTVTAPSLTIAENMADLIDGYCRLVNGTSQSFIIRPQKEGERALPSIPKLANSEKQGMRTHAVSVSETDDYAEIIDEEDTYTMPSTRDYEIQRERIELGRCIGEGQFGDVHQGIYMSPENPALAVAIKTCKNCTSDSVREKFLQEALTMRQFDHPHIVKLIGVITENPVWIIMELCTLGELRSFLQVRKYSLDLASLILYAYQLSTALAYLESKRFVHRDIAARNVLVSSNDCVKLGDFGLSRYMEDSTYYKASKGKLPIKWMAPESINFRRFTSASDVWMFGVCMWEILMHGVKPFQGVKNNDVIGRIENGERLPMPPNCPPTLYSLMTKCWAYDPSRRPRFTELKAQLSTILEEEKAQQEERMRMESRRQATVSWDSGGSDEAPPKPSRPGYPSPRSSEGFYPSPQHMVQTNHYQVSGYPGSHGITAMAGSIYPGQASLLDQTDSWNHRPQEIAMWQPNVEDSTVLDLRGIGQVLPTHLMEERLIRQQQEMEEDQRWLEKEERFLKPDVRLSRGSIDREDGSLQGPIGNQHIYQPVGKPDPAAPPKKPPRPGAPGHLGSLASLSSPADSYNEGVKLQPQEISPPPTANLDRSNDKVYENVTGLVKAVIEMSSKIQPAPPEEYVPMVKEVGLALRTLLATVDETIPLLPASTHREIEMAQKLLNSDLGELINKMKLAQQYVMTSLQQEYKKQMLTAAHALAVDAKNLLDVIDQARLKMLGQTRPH
# Chain of Fibroblast growth factor 2 (Homo sapiens) (P09038 whole entry, looked up): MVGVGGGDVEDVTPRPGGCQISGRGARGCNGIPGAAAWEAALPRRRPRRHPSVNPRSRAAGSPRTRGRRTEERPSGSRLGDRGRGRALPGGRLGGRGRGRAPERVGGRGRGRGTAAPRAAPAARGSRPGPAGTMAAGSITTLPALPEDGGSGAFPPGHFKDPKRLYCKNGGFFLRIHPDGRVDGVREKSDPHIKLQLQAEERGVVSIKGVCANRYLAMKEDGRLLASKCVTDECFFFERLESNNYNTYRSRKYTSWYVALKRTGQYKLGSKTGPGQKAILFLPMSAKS
# Chain of Follistatin (Homo sapiens) (P19883 whole entry, looked up): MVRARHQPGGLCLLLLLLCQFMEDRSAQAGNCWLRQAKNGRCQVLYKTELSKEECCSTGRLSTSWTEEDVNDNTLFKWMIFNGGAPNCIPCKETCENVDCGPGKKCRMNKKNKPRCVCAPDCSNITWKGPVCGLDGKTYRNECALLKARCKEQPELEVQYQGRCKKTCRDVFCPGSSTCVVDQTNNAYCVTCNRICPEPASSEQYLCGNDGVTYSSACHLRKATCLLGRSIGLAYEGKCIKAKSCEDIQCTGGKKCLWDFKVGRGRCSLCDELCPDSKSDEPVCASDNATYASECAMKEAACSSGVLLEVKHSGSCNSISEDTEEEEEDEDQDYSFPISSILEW
# Chain of Torsin-1A (Homo sapiens) (O14656 whole entry, looked up): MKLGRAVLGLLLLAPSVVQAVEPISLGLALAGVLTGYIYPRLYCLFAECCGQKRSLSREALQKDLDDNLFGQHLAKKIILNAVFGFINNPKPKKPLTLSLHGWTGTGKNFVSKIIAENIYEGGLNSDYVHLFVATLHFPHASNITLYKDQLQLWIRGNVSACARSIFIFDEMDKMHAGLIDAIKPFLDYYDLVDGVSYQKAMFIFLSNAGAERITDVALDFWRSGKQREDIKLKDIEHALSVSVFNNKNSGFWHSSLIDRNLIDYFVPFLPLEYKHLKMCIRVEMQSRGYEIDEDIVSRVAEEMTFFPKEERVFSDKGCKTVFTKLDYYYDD
Structure (SMILES),composite z-score [1],composite z-score [2],composite z-score [3],composite z-score [4],composite z-score [5],composite z-score [6],z-score [7],composite z-score (Lefty1),composite z-score [8],z-score [9],composite z-score [10],z-score [11],z-score [12],z-score [13],z-score [14],composite z-score [15],composite z-score [16],composite z-score (Torsin-1A (Homo sapiens) [17]),composite z-score (Torsin-1A (Homo sapiens) [18]),composite z-score [19]
CC(C)CNC(=O)[C@@H]1c2ccccc2C(=O)N(Cc2ccccc2)[C@H]1c1ccc(CO)cc1,1.85,0.601,0.0313,-0.66,-0.0977,0.605,0.0606,-1.7,-0.481,0.0723 (inactive),-0.267,-0.692 (inactive),-0.33 (inactive),0.441 (inactive),-0.0682 (inactive),-1.04,-0.285,0.3,1.2,-0.693
COc1cc2c(cc1O)C(c1ccc(CN3CCCC3)cc1)N(Cc1cccc(OC(F)(F)F)c1)CC2 (stereo not given),1.67,0.879,-0.425,0.406,1.22,0.476,-2.01,0.242,0.625,-1.37 (inactive),-0.0324,-5.42 (inactive),1.15 (inactive),0.0924 (inactive),0.248 (inactive),0.0307,-0.15,0.47,1.13,0.345
C=CCC(OC(C)=O)[C@@H]1[C@@H](N(Cc2cc3ccccc3o2)C(=O)Cc2ccc(OC)cc2)c2cc(OCCCO)ccc2N1C(=O)Cc1ccc(OC)cc1 (stereo not given in full),0.69,-0.406,0.517,0.712,0.726,0.171,-0.411,-0.0035,0.67,0.244 (inactive),-0.0737,-1.17 (inactive),0.0258 (inactive),0.469 (inactive),-0.0385 (inactive),-0.213,0.168,0.29,0.34,0.551
CC(C)C[C@@H]1NC(=O)[C@@H]2C[C@H](C(=O)O)[C@H](c3ccc(O)cc3)N2C1=O,2.41,1.13,0.6,0.878,1.37,1.49,0.892,1.04,0.938,-2.98 (inactive),0.415,-0.393 (inactive),-0.934 (inactive),-0.114 (inactive),-0.837 (inactive),0.741,-0.013,0.656,1.05,1.74
CC(C)CNC(=O)[C@@]1(C)c2ccccc2C(=O)N(Cc2cc(F)cc(C(F)(F)F)c2)[C@H]1c1ccc(CO)cc1,0.83,0.85,0.0301,0.51,1.16,0.803,0.165,0.372,0.154,0.189 (inactive),0.03,0.169 (inactive),-0.428 (inactive),-0.321 (inactive),0.13 (inactive),-0.26,-0.0719,0.194,0.127,1.23
